# Screening results (PubChem BioAssay)
# MARV entry inh: inhibitors of Marburg virus binding or cell entry; Potency, µM (titrated, usually from 37.8 µM), without a hit: at the top dose activity change, negative = inhibition, actives largely listed as inhibitors; 300,000 compounds, 1.8% hits; Marburg virus pseudotyped entry inhibition, cell reporter; calls by dose curve; tested in HEK293 cells; further: potency means the concentration at half of the fitted maximal effect; on the % scale 0 is the no-effect control and ±100 the full control effect
# HCMV inh: human cytomegalovirus inhibition | HFF cells, HCMV-luciferase reporter, 72 h; active compounds read low | activity change, negative = inhibition, % at 57.5 µM | 410,000 compounds, 4.5% hits | AID 1259415; in the data active means activity change below about -60%; inconclusive means no clear call, values can overlap the other calls; inactive means above about -39%; further: on the % scale 0 is the no-effect control and ±100 the full control effect
#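 Compounds were evaluated in HFFs infected with an HCMV luciferase reporter virus (MOI 1 PFU/cell). Luciferase in lysates collected 72 h post infection served as the replication measure.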
# LASV entry inh: inhibitors of Lassa virus binding or cell entry; Lassa virus pseudotype entry inhibition, cell reporter; Potency, µM (highest dose often 37.9 µM), inactives show at the top dose activity change, negative = inhibition, most hits filed as inhibitors; 300,000 compounds, 1.2% hits; AID 540256; calls by dose curve; tested in HEK293 cells; further: potency means the concentration at half of the fitted maximal effect; on the % scale 0 is the no-effect control and ±100 the full control effect; nearly all actives have a fitted effect of over 50% in size
# HCV inhibitor: HCV inhibition | Huh7.5.1 HCVcc-Cre infection, luciferase reporter, 44 h | Potency, µM (titrated, usually from 41.8 µM), inactives show at the highest dose activity change, negative = inhibition, usual class: inhibitors | 340,000 compounds, 3.4% hits | AID 651820; active means well fitted inhibition curve with a large enough effect; inconclusive means small, poorly fitted or top-dose-only effect, or another doubt; inactive means no such curve, though single readings can be large or run the other way; further: potency means the concentration at half of the fitted maximal effect; on the % scale 0 is the no-effect control and ±100 the full control effect
#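 Reporter virus HCVcc-Cre (~0.5 moi) infects cells exposed to compound; seeding density 1,000 cells/well with 4 h settling beforehand. Luminescence, 15 sec read, taken 44 h post-infection following a 15 min RT substrate incubation.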
# SARS PLpro yeast: blocks SARS-CoV papain-like protease in a yeast assay. S. cerevisiae expressing SARS-CoV PLpro, growth rescue. Potency, µM (doses to about 32.9 µM), inactives show at the top dose activity, positive = growth rescue, usual class: activators. 330,000 compounds, 0.19% hits. AID 485353; calls by dose curve; further: potency means the concentration at half of the fitted maximal effect; 0% is about no effect; nearly all actives have a fitted effect of over 55% in size
# FMDV antiviral: blocks foot and mouth disease virus. Potency, µM (top dose mostly 57.9 µM), without a hit: top-dose activity change, negative = inhibition, hits mostly inhibitors. 410,000 compounds, 1.2% hits. FMDV antiviral cell-based qHTS; calls by dose curve; tested in HEK293T cells; further: read-out not given here; potency means the concentration at half of the fitted maximal effect; on the % scale 0 is the no-effect control and ±100 the full control effect; nearly all actives have a fitted effect of over 45% in size
# * hit, by the source's call; ? = inconclusive; · = no result given; ! = not confirmed by another sample; [ ] = dose if it differs, or a comment. This is a sample that favours compounds with a hit; in the whole collection about 8% have one here.
SMILES,MARV entry inh,HCMV inh,LASV entry inh,HCV inhibitor,SARS PLpro yeast,FMDV antiviral
CCc1ccc(NC(=O)c2nc(S(=O)(=O)Cc3ccccc3)ncc2Cl)cc1,·,-100*,·,·,-44%,·
CCOC(=O)c1cnc(SCc2nc(N)nc(Nc3ccccc3)n2)nc1N,-14%,-82*,0%,?,4%,?
Cc1ccccc1CNC(=O)C1CCCN(c2nnc(-n3c(C)ccc3C)s2)C1 (stereo not drawn),4%[46.1 µM],-35,5%[46.1 µM],·,·,-12%
Cc1cccc(CNC(=O)CCCn2c(=O)c3cccn3c3ccc(F)cc32)c1,·,24,2%[46.1 µM],·,·,-22%
Cc1ccc2c(c1)-c1cc(C)nn1C(c1ccc3c(c1)OCO3)N2 (stereo not drawn),7%,11,-4%,14µM*,-19%,20%
Cc1cc(C(=O)COc2cccnc2[N+](=O)[O-])c(C)n1-c1ccccc1,?,-99*,4.6µM*,-8%,13%,-7%
CCOC(=O)c1c(NC(=O)C2CCCCC2)sc2c1CCN(C(C)C)C2,·,8,·,7.9µM*,-6%,0%
CCOC(=O)c1cnc2ccc(OCC)cc2c1NCc1ccccc1,?,-73*,?,10µM*,-8%,?
CCCCOc1ccc(S(=O)(=O)N2CCN(c3ccccc3OCC)CC2)cc1,·,17,1%[46.1 µM],·,·,-17%
Cc1ccc(C)c(N2CCN(C(=O)Cc3cn(C)c4ccccc34)CC2)c1,18µM*,17,21µM*,?,-8%,?
CCCCCCCNC(=O)C1(CC2CC(c3ccc(Cl)cc3)=NO2)CCNCC1 (stereo not drawn),·,-100*,·,9%,12%,-25%
Cc1ccc(-n2nnnc2C2CCN(S(=O)(=O)c3ccc(OC(F)(F)F)cc3)CC2)cc1,-4%[46.1 µM],-15,8%[46.1 µM],·,·,-8%
COc1ccc(C(=O)Nc2cccc3c2CCCC3)c(OC)c1,5%[46.1 µM],-32,-1%,32µM*,·,30%
Cc1ccc(-c2nnc(N3CCOCC3)c3ccccc23)cc1S(=O)(=O)NCC1CCCO1 (stereo not drawn),-16%,-95*,-22%,-6%,2%,-15%
CCN(CC)C1CCN(C(=O)c2cnn(-c3nccc(-c4ccccc4OC)n3)c2-c2ccco2)C1 (stereo not drawn),·,·,·,·,·,6%
COc1ccc(NC(=S)NC(NC(=O)c2cccc(C)c2)C(Cl)(Cl)Cl)c([N+](=O)[O-])c1 (stereo not drawn),?,-11,?,?,0%,-3%
O=C(Nc1nnc(CSCc2ccc(Cl)cc2)s1)c1cccc([N+](=O)[O-])c1,-6%,-34,?,21%,13%,0%
COc1ccc(C=CNC(=O)Cc2ccc(OC)c(OC)c2)cc1,24%[14.2 µM],·,·,·,·,·
Cn1c(=O)n(C)c2cc(NS(=O)(=O)c3ccc(F)cc3)c(NCc3ccccc3)cc21,16%[46.1 µM],-18,-3%[46.1 µM],·,·,48%
CCN(CC)CCNC(=O)c1cn(-c2ccccc2)nc1-c1cccs1,?,14,-7%,3%,-10%,-17%
O=C(COc1ccc(Cl)cc1)NCCc1csc(-c2cccc(F)c2)n1,·,12,21%[46.1 µM],·,·,-18%
O=C(NC(NC(=S)Nc1ccccc1Cl)C(Cl)(Cl)Cl)c1cccc(Cl)c1 (stereo not drawn),?,-99*,?,?,-11%,0%
O=C(N/N=C/c1ccc([N+](=O)[O-])o1)c1cc2c(ccc3ccccc32)o1,·,-72*,·,?,-3%,2%
CC(=O)CSc1ccc(-c2nc3cc(C)c(C)cc3[nH]2)cn1,?,-100*,?,?,0%,8.9µM*
Cc1[nH]c2c(ccc3ccccc32)c1C1C(CCN)C1(C)C (stereo not drawn),26µM*,-11,?,?,-7%,?
SMILES,MARV entry inh,HCMV inh,LASV entry inh,HCV inhibitor,SARS PLpro yeast,FMDV antiviral
O=C(Cc1nc2ccccc2[nH]1)c1cccc([N+](=O)[O-])c1,·,-17,·,11µM*,-2%,-20%
CC(=O)c1ccc(N2CCN(c3ccnc4cc(Cl)ccc34)CC2)cc1,10%[46.1 µM],?,?,?,?,?
COc1ccc(NC(=O)/C(C#N)=C/c2cc(C)n(-c3ccc(N4CCOCC4)c([N+](=O)[O-])c3)c2C)cc1,-15%,?,?,?,1%,4µM*
COc1ccccc1N1CCN(C(=O)c2sc3nc(-c4ccc(F)cc4)cn3c2C)CC1,-3%,-61*,·,4.5µM*,-16%,0%
Cc1ccccc1C(=O)Nc1nc2nc(C)c(C)c(=O)n2[nH]1,?,73,?,·,·,-22%
CN1/C(=C\C(=O)CSc2nnc(N)s2)C(C)(C)c2ccccc21,?,?,?,-8%,0%,?
CCCCCCCCCCCCCCCC[N+](C)(C)CCN(Cc1ccc(OC)cc1)c1ncccn1,·,·,·,2.8µM*,·,28µM*
CCOC(=O)C1=CN(Cc2cccc(F)c2)S(=O)(=O)N(C)C1c1ccc2ccccc2c1 (stereo not drawn),·,-26,·,11µM*,12%,2%
CC(C)(C)C1=CC(CC(N)=O)(C(C)(C)C)OC1=O (stereo not drawn),·,-23,·,·,·,·
O=[N+]([O-])c1ccc(/C=N/NC(=S)Nc2ccccc2)o1,24%,-26,14%,-10%,-94%,-4%
CCc1cccc(CC)c1NC(=O)/C(C#N)=C/c1ccccc1C(F)(F)F,?,-103*,?,11µM*,-81%,25µM*
CCOC(=O)C(C)Sc1nc(-c2cccs2)ccc1C#N (stereo not drawn),-1%,47,-27%,14µM*,-12%,-7%
Cc1ccc2[nH]c(=O)c3cc(C(=O)N(C)c4ccc(Br)cc4)sc3c2c1,-1%[46.1 µM],31,·,·,·,-23%
O=C(CCCc1ccccc1)NC1CC(=O)N(c2ccc(F)cc2)C1 (stereo not drawn),·,?,-19%[46.1 µM],·,·,-13%
Cc1ccc(C)c(OCC(=O)OCC(=O)Nc2c(C)nn(-c3ccccc3)c2C)c1,27%,-11,-3%,3%,-3%,-2%
Cc1cc(C(=O)Nc2cccc(NC(=O)c3ccco3)c2)ccc1[N+](=O)[O-],12%[46.1 µM],-82*,-27%[46.1 µM],?,-2%,2%
CCCCNc1c(-c2ccc(SC(C)CC)c(OC)c2)nc2ccc(C)cn12 (stereo not drawn),·,-94*,·,10µM*,-15%,22µM*
COc1ccc(NC(=O)COc2ccc(-c3nn(C)c(=O)c4ccccc34)cc2)cc1,?,3,-6%[46.1 µM],-23%,0%,-14%
Cc1cc(Cl)c(S(=O)(=O)N2CCN(c3ccc(F)cc3)CC2)cc1OCC(=O)NC1CCCCC1,10µM*,-98*,?,0.79µM*,-7%,?
CCOC(=O)C1CCCN(C(=O)C2CCN(Cc3nc(-c4ccc(Cl)cc4)oc3C)CC2)C1 (stereo not drawn),·,-25,·,11µM*,·,?
Cc1ccccc1N(CC(=O)NCc1ccco1)C(=O)CNS(=O)(=O)c1ccc(F)cc1,-21%[46.1 µM],-33,·,-4%,2%,25%
CCOc1ccc(C(NC(=O)CC)c2c(O)ccc3ccccc23)cc1 (stereo not drawn),·,23,·,15%,7%,12%
